Test results: PubChem BioAssay AID2061166 (Soto Lab, Mitchell Center for Alzheimers Disease and …, 2025)
Values without a mark were called inactive. The source made the active and inactive calls.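 How the source made its calls: active means mean tau seeding fluorescence area under 1% of vehicle, meaning inhibition above a set limit; inactive means the rest.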

biological target: Microtubule-associated protein tau (Homo sapiens) (UniProt P10636); experiment: inhibitors of seeded tau aggregation, primary screen, biochemical, seed amplification, ThT fluorescence (AID 2061166); details: Recombinant tau seeded by AD brain, ThT fluorescence AUC; at 100 µM; hits give high values
Sequence (P10636 whole entry, looked up): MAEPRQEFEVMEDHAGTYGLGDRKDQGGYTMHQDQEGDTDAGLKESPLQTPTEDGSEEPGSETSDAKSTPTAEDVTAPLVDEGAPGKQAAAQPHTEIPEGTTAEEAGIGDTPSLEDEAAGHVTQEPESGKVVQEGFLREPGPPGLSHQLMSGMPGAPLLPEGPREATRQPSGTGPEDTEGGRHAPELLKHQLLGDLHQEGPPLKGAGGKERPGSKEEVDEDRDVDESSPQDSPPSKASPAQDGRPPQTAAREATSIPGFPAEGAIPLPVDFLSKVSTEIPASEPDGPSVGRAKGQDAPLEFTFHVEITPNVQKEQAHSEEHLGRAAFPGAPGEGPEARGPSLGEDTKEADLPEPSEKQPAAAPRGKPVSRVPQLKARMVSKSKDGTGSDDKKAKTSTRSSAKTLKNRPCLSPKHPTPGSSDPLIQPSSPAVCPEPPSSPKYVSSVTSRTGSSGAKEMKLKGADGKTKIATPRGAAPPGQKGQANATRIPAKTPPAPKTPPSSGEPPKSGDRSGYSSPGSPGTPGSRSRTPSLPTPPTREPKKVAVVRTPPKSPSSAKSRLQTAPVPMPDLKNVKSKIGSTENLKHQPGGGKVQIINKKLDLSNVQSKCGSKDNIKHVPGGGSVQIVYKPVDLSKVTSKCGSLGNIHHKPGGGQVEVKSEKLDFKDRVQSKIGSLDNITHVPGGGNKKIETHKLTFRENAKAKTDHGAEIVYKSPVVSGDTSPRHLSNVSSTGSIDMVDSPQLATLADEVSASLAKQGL

SMILES	inhibition
COc1cc2nc(N(C)CCCNC(=O)C3CCCO3)nc(N)c2cc1OC (configuration not stated)	17.4%
COC1C(=O)C2(C)C(OC)CC3OCC3(OC(C)=O)C2C(OC(=O)c2ccccc2)C2(O)CC(OC(=O)C(O)C(NC(=O)OC(C)(C)C)c3ccccc3)C(C)=C1C2(C)C (configuration not stated)	10.4%
CCCCN1CCCCC1C(=O)Nc1c(C)cccc1C (configuration not stated)	7.03%
Nc1c2c(nc3ccccc13)CCCC2	20.6%
CO/N=C(\C(=O)NC1C(=O)N2C(C(=O)[O-])=C(C[N+]3(C)CCCC3)CSC12)c1csc(N)n1 (configuration not stated)	53.1%
COc1cc(C=CC(=O)CC(=O)C=Cc2ccc(O)c(OC)c2)ccc1O	86.4%
CCOC(=O)C1=C(C)NC(C)=C(C(=O)OC)C1c1cccc(Cl)c1Cl (configuration not stated)	51.7%
Nc1cccc2c1CN(C1CCC(=O)NC1=O)C2=O (configuration not stated)	42.8%
Brc1cccc(-c2cc(-c3ccc4c(c3)OCO4)[nH]n2)c1	-25.9%
C[N+](C)=c1ccc2nc3ccc(N)cc3sc-2c1	100% (active)
COC(=O)/C=C/C(=O)OC	3.37%
C#CC1(O)CCC2C3CCC4=Cc5oncc5CC4(C)C3CCC21C (configuration not stated)	45.1%
CCC(C(=O)O)c1ccc(N2Cc3ccccc3C2=O)cc1 (configuration not stated)	26.9%
NC(=O)N1CCC(CC(=O)N2CCC(C3c4ncc(Br)cc4CCc4cc(Cl)cc(Br)c43)CC2)CC1 (configuration not stated)	20.1%
CCOc1nc2cccc(C(=O)O)c2n1Cc1ccc(-c2ccccc2-c2nn[nH]n2)cc1	36.2%
C=CCc1ccc(O)c(-c2ccc(O)c(CC=C)c2)c1	93.5%

SMILES	inhibition
Cc1nc2c([nH]1)CCN(C(=O)c1ccc(NC(=O)c3ccccc3-c3ccccc3)cc1)c1ccccc1-2	6.08%
C#Cc1cccc(Nc2ncnc3cc(OCCOC)c(OCCOC)cc23)c1	-11.4%
CC1COc2c(N3CCN(C)CC3)c(F)cc3c(=O)c(C(=O)O)cn1c23 (configuration not stated)	-27.6%
CCC(=O)NCCC1CCc2ccc3c(c21)CCO3 (configuration not stated)	-20.8%
CC(C)COc1ccc(CNC(=O)N(Cc2ccc(F)cc2)C2CCN(C)CC2)cc1	-91.6%
CNC(=O)c1cc(Oc2ccc(NC(=O)Nc3ccc(Cl)c(C(F)(F)F)c3)cc2)ccn1	-11%
COc1ccc2[nH]cc(CCNC(C)=O)c2c1	-15.9%
CN(C)CCCN1c2ccccc2Sc2ccccc21	13.2%
Clc1cccc(Cl)c1NC1=NCCN1	-11.7%
O=C(OC1CN2CCC1CC2)N1CCc2ccccc2C1c1ccccc1 (configuration not stated)	-37.8%
Cc1ccc(Nc2nccc(N(C)c3ccc4c(C)n(C)nc4c3)n2)cc1S(N)(=O)=O	-1.27%
OCCOCCN1CCN(C2=Nc3ccccc3Sc3ccccc32)CC1	22.2%
CN(C)CCc1c[nH]c2ccc(Cn3cncn3)cc12	-4.86%
CCc1cc(C(N)=S)ccn1	40.9%
O=S(=O)(O)c1cc(S(=O)(=O)O)c2c(N=Nc3ccccc3)c(O)ccc2c1	39%
CC12CC3CC(C)(C1)CC(N)(C3)C2	10.2%
